# Measured values reported in PMC7862700, “An all-to-all approach to the identification of sequence-specific readers for epigenetic DNA modifications on cytosine”.
# Tests used:
# Assay in all cases: DAPPL (digital affinity profiling via proximity ligation, sequencing); 10 mM Tris-HCl pH 7.5, 50 mM NaCl, 1 mM DTT, 4% glycerol, room temperature, 30 min; GST-TFs on glutathione beads, 16-mer random dsDNA library, 0.1% formaldehyde crosslink after washing; high values mean tight binding
# FLI1 = biological target: T1, FLI1 (Homo sapiens, UniProt Q01543 1-452); details: protein: recombinant; tags: N-terminal GST; dsDNA, one strand shown
# T1 sequence: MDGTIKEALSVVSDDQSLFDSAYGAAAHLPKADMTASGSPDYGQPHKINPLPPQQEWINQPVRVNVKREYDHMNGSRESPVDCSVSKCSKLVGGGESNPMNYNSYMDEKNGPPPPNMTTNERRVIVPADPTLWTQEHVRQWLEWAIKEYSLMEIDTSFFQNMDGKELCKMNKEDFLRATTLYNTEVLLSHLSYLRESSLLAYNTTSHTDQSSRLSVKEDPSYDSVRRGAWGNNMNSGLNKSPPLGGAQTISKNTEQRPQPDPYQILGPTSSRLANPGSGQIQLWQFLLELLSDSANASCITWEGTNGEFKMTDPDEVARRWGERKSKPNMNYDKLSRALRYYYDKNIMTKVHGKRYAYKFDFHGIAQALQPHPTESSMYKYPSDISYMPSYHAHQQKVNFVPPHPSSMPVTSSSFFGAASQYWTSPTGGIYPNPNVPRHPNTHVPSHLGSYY
# Summary of the method: (§1)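 In yeast, human transcription factors were expressed with a GST fusion, then pulled down on glutathione beads and given DNA barcodes. Pooled with a tag-only sample, they were exposed to 200 nmole of a 16-mer random double-stranded DNA library (Tris/NaCl/DTT/glycerol buffer, room temperature, 30 min), washed, crosslinked with 0.1% formaldehyde, proximity-ligated using BsaI/T4 ligase for 1 h at 37 °C, PCR-amplified and read on an Illumina NextSeq500. Each hexamer's frequency of reads for a factor, divided by the matching frequency for the tag-only sample, gives the binding signal.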
# ELK1 = biological target: T2, ELK1 (Homo sapiens, UniProt P19419 1-428); details: protein: recombinant; tags: N-terminal GST; dsDNA, one strand shown
# T2 sequence: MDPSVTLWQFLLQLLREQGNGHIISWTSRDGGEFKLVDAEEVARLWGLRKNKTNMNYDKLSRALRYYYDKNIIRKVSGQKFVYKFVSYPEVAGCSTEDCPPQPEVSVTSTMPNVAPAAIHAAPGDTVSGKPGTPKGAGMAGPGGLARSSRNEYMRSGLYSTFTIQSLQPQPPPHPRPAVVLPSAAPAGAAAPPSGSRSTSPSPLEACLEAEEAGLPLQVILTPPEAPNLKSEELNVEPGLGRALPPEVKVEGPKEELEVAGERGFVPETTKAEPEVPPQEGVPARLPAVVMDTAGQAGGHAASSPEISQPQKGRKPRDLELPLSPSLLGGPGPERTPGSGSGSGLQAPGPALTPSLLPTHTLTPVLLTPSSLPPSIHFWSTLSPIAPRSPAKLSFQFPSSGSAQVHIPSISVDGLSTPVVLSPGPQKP
# Summary of the method: as §1
# GABPA = biological target: T3, GABPA (Homo sapiens, UniProt Q06546 1-454); details: protein: recombinant; tags: N-terminal GST; dsDNA, one strand shown
# T3 sequence: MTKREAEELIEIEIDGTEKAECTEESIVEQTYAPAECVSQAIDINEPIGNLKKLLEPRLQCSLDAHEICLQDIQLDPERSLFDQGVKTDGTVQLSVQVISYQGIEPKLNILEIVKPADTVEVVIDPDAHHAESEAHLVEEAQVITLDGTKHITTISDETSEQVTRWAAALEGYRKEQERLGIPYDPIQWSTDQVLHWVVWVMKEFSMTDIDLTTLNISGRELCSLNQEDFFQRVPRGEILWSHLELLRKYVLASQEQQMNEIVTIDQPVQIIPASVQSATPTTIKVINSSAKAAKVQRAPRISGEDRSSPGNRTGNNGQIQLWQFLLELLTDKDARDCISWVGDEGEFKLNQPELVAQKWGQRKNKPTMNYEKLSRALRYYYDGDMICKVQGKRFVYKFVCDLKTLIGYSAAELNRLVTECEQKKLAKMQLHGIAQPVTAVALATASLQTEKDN
# Summary of the method: as §1
# ERG = biological target: T4, ERG (Homo sapiens, UniProt P11308 1-479); details: protein: recombinant; tags: N-terminal GST; dsDNA, one strand shown
# T4 sequence: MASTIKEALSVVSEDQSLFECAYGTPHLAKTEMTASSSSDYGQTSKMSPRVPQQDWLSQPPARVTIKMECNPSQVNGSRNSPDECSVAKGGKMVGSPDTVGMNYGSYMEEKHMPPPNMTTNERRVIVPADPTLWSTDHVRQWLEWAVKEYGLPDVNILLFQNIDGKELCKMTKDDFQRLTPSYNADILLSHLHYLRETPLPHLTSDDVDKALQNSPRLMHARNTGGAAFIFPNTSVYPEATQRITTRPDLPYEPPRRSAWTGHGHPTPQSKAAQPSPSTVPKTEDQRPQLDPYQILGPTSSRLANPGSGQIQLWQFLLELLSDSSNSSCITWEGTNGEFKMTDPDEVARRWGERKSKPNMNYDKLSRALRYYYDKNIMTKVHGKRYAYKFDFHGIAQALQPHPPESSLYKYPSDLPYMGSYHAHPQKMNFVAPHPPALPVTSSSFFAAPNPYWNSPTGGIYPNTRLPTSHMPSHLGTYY
# Summary of the method: as §1
# ELF1 = ELF1 (Homo sapiens, UniProt P32519 1-619); details: protein: recombinant; tags: N-terminal GST; dsDNA, one strand shown
# ELF1, sequence (P32519 whole entry): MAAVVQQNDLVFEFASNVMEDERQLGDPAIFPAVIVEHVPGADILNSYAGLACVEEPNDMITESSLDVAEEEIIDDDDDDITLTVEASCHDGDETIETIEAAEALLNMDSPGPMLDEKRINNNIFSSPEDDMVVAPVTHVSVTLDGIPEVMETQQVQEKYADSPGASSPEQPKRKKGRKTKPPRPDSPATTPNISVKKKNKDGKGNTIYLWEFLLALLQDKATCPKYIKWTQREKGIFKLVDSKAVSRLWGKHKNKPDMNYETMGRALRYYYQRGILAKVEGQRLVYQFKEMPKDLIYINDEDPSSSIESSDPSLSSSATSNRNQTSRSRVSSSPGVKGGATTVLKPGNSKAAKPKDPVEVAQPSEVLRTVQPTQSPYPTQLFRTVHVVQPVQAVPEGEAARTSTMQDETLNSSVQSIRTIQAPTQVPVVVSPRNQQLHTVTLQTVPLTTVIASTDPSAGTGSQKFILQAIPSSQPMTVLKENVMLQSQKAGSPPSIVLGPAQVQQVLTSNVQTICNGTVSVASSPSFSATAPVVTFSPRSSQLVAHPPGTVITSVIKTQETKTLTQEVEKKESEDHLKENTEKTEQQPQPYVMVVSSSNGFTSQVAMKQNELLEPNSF
# Summary of the method: as §1
# EHF = biological target: T5, EHF (Homo sapiens, UniProt Q9NZC4 1-300); details: protein: recombinant; tags: N-terminal GST; dsDNA, one strand shown
# T5 sequence: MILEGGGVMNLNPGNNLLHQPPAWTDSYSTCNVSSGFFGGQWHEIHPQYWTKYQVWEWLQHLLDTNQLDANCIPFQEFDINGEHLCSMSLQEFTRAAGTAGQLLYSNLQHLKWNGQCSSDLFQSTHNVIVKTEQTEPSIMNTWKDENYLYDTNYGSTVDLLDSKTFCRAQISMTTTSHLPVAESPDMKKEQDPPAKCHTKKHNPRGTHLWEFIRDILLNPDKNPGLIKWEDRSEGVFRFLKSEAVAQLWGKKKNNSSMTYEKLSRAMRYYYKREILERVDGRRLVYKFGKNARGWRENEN
# Summary of the method: as §1
# SPI1 = SPI1 (Homo sapiens, UniProt P17947 1-270); details: protein: recombinant; tags: N-terminal GST; dsDNA, one strand shown
# Summary of the method: as §1
# SPIB = SPIB (Homo sapiens, UniProt Q01892 1-262); details: protein: recombinant; tags: N-terminal GST; dsDNA, one strand shown
# SPIB, sequence (Q01892 whole entry): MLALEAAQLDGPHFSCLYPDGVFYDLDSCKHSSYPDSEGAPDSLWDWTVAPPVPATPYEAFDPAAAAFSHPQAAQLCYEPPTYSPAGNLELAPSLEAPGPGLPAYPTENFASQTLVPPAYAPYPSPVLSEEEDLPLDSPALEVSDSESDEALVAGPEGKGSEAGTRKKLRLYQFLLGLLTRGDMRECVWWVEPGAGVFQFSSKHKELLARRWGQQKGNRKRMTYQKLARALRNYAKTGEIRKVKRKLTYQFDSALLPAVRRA
# Summary of the method: as §1
# ELK3 = biological target: T6, ELK3 (Homo sapiens, UniProt P41970 1-407); details: protein: recombinant; tags: N-terminal GST; dsDNA, one strand shown
# T6 sequence: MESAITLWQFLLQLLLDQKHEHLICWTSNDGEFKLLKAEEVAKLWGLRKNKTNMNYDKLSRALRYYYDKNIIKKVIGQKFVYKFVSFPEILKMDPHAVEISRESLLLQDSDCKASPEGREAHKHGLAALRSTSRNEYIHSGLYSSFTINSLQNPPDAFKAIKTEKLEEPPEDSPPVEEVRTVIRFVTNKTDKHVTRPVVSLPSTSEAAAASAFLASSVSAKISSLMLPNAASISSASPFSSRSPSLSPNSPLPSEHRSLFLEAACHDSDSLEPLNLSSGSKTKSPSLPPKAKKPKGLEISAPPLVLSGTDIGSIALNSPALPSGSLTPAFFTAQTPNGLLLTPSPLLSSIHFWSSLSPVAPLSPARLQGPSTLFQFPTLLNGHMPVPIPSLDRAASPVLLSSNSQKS
# Summary of the method: as §1
# FEV = biological target: T7, FEV (Homo sapiens, UniProt Q99581 1-238); details: protein: recombinant; tags: N-terminal GST; dsDNA, one strand shown
# T7 sequence: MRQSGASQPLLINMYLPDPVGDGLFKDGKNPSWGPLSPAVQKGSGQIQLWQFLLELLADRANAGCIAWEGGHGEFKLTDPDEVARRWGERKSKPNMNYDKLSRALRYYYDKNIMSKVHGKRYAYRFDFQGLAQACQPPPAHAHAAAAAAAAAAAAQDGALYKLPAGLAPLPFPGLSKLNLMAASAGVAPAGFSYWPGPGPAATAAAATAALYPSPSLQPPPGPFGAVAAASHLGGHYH
# Summary of the method: as §1
# ETV5 = ETV5 (Homo sapiens, UniProt P41161 1-510); details: protein: recombinant; tags: N-terminal GST; dsDNA, one strand shown
# ETV5, sequence (P41161 whole entry): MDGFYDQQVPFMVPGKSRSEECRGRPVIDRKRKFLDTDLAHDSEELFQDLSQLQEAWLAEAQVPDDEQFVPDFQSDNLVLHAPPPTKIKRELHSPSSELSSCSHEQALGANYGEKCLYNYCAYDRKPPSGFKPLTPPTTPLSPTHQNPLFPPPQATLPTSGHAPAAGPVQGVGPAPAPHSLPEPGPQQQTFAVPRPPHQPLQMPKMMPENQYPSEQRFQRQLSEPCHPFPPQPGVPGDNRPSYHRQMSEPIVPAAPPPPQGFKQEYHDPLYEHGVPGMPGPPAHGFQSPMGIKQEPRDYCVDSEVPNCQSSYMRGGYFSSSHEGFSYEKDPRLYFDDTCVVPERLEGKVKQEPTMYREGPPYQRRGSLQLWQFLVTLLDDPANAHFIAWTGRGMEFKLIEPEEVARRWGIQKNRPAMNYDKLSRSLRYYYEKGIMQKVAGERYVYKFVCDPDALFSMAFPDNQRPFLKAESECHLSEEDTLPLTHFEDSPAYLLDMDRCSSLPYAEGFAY
# Summary of the method: as §1
# HSF1 = HSF1 (Homo sapiens, UniProt Q00613 1-529); details: protein: recombinant; tags: N-terminal GST; chain copies: 3; dsDNA, one strand shown
# HSF1, sequence (Q00613 whole entry): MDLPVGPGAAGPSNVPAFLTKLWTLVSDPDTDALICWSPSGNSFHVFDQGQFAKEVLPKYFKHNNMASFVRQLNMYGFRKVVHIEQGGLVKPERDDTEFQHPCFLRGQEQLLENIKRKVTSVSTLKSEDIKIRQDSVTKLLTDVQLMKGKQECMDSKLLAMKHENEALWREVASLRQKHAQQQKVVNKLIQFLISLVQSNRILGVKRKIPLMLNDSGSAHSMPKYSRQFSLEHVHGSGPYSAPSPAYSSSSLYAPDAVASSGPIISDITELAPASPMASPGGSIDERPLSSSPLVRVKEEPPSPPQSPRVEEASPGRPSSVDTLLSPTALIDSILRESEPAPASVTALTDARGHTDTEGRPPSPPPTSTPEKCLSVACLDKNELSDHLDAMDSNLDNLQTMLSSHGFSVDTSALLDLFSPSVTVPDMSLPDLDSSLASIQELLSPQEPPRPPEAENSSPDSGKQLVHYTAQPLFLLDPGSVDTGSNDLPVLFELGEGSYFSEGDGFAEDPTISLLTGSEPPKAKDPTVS
# Summary of the method: as §1
# SPIC = biological target: T8, SPIC (Homo sapiens, UniProt Q8N5J4 1-248); details: protein: recombinant; tags: N-terminal GST; dsDNA, one strand shown
# T8 sequence: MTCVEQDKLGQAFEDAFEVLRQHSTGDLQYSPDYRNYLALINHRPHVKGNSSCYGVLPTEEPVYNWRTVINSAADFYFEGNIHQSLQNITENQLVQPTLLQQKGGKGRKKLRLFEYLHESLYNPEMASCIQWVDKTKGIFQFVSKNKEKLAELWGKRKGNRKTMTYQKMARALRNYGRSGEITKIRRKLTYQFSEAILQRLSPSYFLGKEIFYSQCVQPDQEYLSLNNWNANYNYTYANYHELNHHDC
# Summary of the method: as §1
# ELF4 = ELF4 (Homo sapiens, UniProt Q99607 1-663); details: protein: recombinant; tags: N-terminal GST; dsDNA, one strand shown
# ELF4, sequence (Q99607 whole entry): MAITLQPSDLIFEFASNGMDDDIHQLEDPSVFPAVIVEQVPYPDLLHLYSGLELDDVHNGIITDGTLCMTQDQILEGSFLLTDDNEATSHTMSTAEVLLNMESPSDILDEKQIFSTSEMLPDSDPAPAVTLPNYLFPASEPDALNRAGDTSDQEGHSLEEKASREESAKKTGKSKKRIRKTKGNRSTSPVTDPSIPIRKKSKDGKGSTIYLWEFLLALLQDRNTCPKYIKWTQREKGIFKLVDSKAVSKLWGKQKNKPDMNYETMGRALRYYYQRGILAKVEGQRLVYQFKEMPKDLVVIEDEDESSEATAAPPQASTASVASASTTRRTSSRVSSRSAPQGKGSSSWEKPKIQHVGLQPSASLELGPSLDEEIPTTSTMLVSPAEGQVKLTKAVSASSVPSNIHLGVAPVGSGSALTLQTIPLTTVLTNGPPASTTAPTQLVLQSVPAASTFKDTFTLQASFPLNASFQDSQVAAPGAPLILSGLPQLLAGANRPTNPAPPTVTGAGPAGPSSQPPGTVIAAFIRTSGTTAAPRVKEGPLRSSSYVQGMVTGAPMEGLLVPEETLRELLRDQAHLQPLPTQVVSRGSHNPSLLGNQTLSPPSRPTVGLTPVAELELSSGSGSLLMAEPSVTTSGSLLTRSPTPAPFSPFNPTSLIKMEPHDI
# Summary of the method: as §1
# ELK4 = biological target: T9, ELK4 (Homo sapiens, UniProt P28324-2 1-405); details: protein: recombinant; tags: N-terminal GST; dsDNA, one strand shown
# T9 sequence: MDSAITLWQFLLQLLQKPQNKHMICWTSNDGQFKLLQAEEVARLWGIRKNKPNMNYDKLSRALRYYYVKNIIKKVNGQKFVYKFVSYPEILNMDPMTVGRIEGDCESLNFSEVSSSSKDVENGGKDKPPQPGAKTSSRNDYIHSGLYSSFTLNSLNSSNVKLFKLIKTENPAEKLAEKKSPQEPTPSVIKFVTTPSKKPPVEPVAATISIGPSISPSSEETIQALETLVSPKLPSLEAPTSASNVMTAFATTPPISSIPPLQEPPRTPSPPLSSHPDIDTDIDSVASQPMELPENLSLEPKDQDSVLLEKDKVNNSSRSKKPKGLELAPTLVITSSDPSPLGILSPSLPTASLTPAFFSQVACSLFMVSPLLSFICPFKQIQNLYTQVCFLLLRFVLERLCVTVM
# Summary of the method: as §1
# ETV2 = biological target: T10, ETV2 (Homo sapiens, UniProt O00321 1-342); details: protein: recombinant; tags: N-terminal GST; dsDNA, one strand shown
# T10 sequence: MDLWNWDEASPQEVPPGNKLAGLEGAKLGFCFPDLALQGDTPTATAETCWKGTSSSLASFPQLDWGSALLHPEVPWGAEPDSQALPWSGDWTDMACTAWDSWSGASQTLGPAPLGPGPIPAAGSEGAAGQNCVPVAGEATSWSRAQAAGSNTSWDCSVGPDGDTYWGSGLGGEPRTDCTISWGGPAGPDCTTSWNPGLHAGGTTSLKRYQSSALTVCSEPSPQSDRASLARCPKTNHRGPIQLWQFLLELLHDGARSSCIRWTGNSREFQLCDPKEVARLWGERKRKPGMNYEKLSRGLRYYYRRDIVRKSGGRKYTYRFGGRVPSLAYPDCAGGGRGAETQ
# Summary of the method: as §1
# ELF3 = biological target: T11, ELF3 (Homo sapiens, UniProt P78545 1-371); details: protein: recombinant; tags: N-terminal GST; dsDNA, one strand shown
# T11 sequence: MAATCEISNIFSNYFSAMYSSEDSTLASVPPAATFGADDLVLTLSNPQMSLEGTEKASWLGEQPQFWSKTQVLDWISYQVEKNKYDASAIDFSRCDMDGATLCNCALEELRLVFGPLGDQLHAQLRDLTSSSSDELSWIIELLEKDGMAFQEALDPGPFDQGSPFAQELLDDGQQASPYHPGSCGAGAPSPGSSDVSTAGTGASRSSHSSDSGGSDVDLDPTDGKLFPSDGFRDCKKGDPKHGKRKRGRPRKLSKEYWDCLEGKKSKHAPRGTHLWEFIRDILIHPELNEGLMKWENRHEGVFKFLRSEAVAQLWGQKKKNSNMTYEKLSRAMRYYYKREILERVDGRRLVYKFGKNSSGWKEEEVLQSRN
# Summary of the method: as §1
# CRX = CRX (Homo sapiens, UniProt O43186 1-299); details: protein: recombinant; tags: N-terminal GST; dsDNA, one strand shown
# CRX, sequence (O43186 whole entry): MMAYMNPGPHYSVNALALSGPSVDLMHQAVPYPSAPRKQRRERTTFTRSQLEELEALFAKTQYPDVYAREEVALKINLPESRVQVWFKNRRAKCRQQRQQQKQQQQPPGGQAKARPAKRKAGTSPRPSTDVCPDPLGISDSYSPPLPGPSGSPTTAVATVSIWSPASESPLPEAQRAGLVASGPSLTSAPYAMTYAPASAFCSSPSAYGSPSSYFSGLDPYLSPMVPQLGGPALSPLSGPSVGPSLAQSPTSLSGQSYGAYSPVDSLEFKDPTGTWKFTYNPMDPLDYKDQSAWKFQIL
# Summary of the method: as §1
# ETV1 = ETV1 (Homo sapiens, UniProt P50549 1-477); details: protein: recombinant; tags: N-terminal GST; dsDNA, one strand shown
# ETV1, sequence (P50549 whole entry): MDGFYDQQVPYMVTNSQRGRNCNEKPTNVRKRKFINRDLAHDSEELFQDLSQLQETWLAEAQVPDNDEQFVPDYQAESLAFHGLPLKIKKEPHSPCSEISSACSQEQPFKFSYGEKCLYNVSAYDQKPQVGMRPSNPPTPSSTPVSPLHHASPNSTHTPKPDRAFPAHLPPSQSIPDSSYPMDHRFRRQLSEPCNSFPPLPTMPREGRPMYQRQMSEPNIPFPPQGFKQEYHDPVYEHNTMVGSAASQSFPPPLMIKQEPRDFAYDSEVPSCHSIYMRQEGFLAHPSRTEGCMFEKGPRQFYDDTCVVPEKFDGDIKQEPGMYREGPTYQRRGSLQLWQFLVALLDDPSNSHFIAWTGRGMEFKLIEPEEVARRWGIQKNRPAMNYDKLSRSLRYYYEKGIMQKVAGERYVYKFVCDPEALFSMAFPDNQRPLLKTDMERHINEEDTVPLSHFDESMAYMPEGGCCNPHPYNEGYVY
# Summary of the method: as §1
sequence,measurement,setting,value
TTTTAT,binding signal,FLI1,"1.4 fold enrichment (6-mer frequency, TF over GST control)"
same,binding signal,ELK1,"1.16 fold enrichment (6-mer frequency, TF over GST control)"
same,binding signal,GABPA,"1.42 fold enrichment (6-mer frequency, TF over GST control)"
same,binding signal,ERG,"1.3 fold enrichment (6-mer frequency, TF over GST control)"
same,binding signal,ELF1,"1.17 fold enrichment (6-mer frequency, TF over GST control)"
same,binding signal,EHF,"1.44 fold enrichment (6-mer frequency, TF over GST control)"
same,binding signal,SPI1,"1.44 fold enrichment (6-mer frequency, TF over GST control)"
same,binding signal,SPIB,"1.37 fold enrichment (6-mer frequency, TF over GST control)"
same,binding signal,ELK3,"1.34 fold enrichment (6-mer frequency, TF over GST control)"
same,binding signal,FEV,"1.32 fold enrichment (6-mer frequency, TF over GST control)"
same,binding signal,ETV5,"1.26 fold enrichment (6-mer frequency, TF over GST control)"
same,binding signal,HSF1,"1.46 fold enrichment (6-mer frequency, TF over GST control)"
same,binding signal,SPIC,"1.39 fold enrichment (6-mer frequency, TF over GST control)"
same,binding signal,ELF4,"1.4 fold enrichment (6-mer frequency, TF over GST control)"
same,binding signal,ELK4,"1.26 fold enrichment (6-mer frequency, TF over GST control)"
same,binding signal,ETV2,"1.36 fold enrichment (6-mer frequency, TF over GST control)"
same,binding signal,ELF3,"1.32 fold enrichment (6-mer frequency, TF over GST control)"
same,binding signal,CRX,"1.77 fold enrichment (6-mer frequency, TF over GST control)"
same,binding signal,ETV1,"1.3 fold enrichment (6-mer frequency, TF over GST control)"
